Source: PubChem BioAssay (National Center for Advancing Translational Sciences (NCATS))
Sampled rows, rich in hits. Any-hit rate of the full collection: about 7.3%.
Luc counter: counter-screen: inhibitors of Kinase-Glo firefly luciferase. Kinase-Glo luciferase, ATP luminescence, 8 min. Potency, µM (doses to about 38.3 µM), inactives show at the highest dose activity change, negative = inhibition, usual class: inhibitors. hit rate 0.28% among 200,000; note: % is set by controls: 0 for no effect and ±100 for the full control effect; nearly all actives have a fitted effect of over 60% in size
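Recombinant Kinase-Glo luciferase, 10 uM ATP (linear range), luciferin; imidazole pH 7.2 / KCl / MgCl2 / Tween / BSA buffer; 8 min RT; luminescence.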
ELG1 genotox: induces genotoxicity in HEK293T cells with luciferase-tagged ELG1; AID 504466; Potency, µM (highest dose often 46 µM), inactives show top-dose activity change, positive = activation, usual class: activators; HEK293T ELG1-luciferase reporter, luminescence, 16 h; hit rate 1.3% among 330,000; note: % of control where 0% means no effect; nearly all actives have a fitted effect of over 60% in size
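After overnight (16 hr) compound treatment at 37 °C, ELG1-luciferase HEK293T cells were lysed with ONE-Glo; luminescence quantified 30 min later at room temperature.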
Rab9 prom act: activates the Rab9 promoter; Potency, µM (doses to about 9.22 µM), for inactives: at the highest dose activation, negative = inhibition, usual class: activators; AID 485297; Huh7 Rab9 promoter-luciferase reporter, luminescence, 24 h; hit rate 2.8% among 320,000; note: % of control where 0% means no effect; nearly all actives have a fitted effect of over 60% in size
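Promoter activation is measured as luciferase luminescence in Huh7 cells stably transfected with a Rab9 promoter–luciferase construct, following 24 h compound exposure at 37 °C and 10 min reagent incubation at ambient temperature.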
SMN2 splice enh: increases expression of the SMN2 splice variant; hit rate 2.8% among 210,000; HEK293 SMN2-luciferase splicing reporter, luminescence, 30-36 h; Potency, µM (top dose mostly 46.1 µM), without a hit: at the top dose activity change, positive = activation, most hits filed as activators; note: % of control where 0% means no effect; nearly all actives have a fitted effect of over 55% in size
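HEK293 cells carry an SMN2 […]–luciferase reporter in which exon 7 inclusion puts luciferase in frame. Cells were plated 10-12 h before compound addition, then incubated 30-36 h at 37C. ONE-Glo luminescence was read; sodium butyrate at 4.5 mM final served as control.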
FLuc modulator: firefly luciferase modulation, counter-screen for miR-21 project; P08659; purified FLuc, Km substrates, luminescence inhibition; Potency, µM (series often up to 57.5 µM), without a hit: at the top dose activity change, negative = inhibition, usual class: inhibitors; hit rate 6.9% among 360,000; AID 588342;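 note: plate controls were vehicle for no effect and reference inhibitor for full effect; nearly all actives have a fitted effect of over 55% in size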
Target sequence (P08659 whole entry, looked up): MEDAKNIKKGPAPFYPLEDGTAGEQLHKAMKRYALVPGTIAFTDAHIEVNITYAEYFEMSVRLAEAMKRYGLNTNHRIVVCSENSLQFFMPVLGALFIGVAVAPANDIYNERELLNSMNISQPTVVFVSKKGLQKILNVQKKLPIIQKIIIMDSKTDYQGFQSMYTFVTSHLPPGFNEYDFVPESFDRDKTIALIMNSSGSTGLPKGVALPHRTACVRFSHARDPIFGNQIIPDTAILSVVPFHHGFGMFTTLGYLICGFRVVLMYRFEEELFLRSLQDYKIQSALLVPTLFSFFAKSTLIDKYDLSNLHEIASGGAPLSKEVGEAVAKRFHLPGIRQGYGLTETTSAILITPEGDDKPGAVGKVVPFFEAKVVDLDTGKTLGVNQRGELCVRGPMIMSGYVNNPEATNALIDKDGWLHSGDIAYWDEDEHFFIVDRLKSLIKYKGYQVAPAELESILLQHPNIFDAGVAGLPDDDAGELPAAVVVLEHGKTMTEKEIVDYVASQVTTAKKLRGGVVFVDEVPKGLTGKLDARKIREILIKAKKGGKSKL
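Purified P. pyralis luciferase (10nM final) with 10uM D-luciferin and 10uM ATP (Km levels) in 50mM Tris acetate pH 7.5, 10mM Mg acetate, 0.01% Tween-20, 0.05% BSA; qHTS 6-point titration, ~60 µM downward; luminescence read.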
NPC1 prom act: activators of NPC1 promoter; AID 485313; Potency, µM (highest dose often 9.22 µM), for inactives: top-dose activation, actives largely listed as activators; Huh7 NPC1 promoter luciferase reporter, 24 h; hit rate 2.4% among 320,000; note: % of control where 0% means no effect; nearly all actives have a fitted effect of over 60% in size
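NPC1 promoter–luciferase Huh7 cells; 24 h compound; luminescence.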
* = called active by the depositor; ? = inconclusive; . = not tested or not shown. Calls come from the whole dose curve; as a rule, active = well fitted curve in the direction sought with a large enough effect; inconclusive = small, poorly fitted or top-dose-only effect, or another doubt; inactive = no such curve, though single readings can be large; an effect the other way counts as inactive or inconclusive. Potency is the fitted concentration of half-maximal effect.

SMILES | Luc counter | ELG1 genotox | Rab9 prom act | SMN2 splice enh | FLuc modulator | NPC1 prom act
COc1ccc(CN2C(=O)c3ccccc3C2OC)cc1 (centres undefined) | . | 4% | 5% | . | -3% | 5%
CCCc1nnc(NC(=O)c2cccc(OC)c2)s1 | -3% | ? | 4.5µM* | ? | 24µM* | 3.2µM*
Cc1ccn2c(Nc3ccc4c(c3)OCO4)c(-c3ccc(Cl)cc3)nc2c1 | . | . | . | -5% | -2% | .
COc1ccc2nc(-c3ccccn3)[nH]c2c1 | . | 5.2µM* | 2µM* | . | 6.7µM* | 1.3µM*
COc1ccc(N2C(=O)C3CCCN3C2c2ccc(C)cc2)cc1Cl (centres undefined) | 5% | 7% | -2% | -4% | -2% | -3%
CCc1ccc(OCC(=O)Nc2ncn[nH]2)cc1 | -5% | ? | 4.5µM* | ? | 13µM* | ?
COc1ccc(N=Cc2ccc(-c3ccccc3)o2)cc1 | -1% | 12% | -12% | . | 3µM* | -3%
O=C(Cc1ccccc1)N/N=C/c1cccnc1 | . | 2% | 1% | . | 3% | 1%
O=C(O)c1ccccc1NCc1ccco1 | . | 1% | 0% | . | -2% | -4%
Cc1nnc(SCC(=O)Nc2ccc3c(c2)OCCO3)s1 | 0% | 2% | 0% | 1% | ? | 5%
COc1ccc(/C=C/c2nc3ccccc3n2Cc2ccccc2OC)cc1 | -12% | ? | ? | 7.9µM* | 0.85µM* | 3.2µM*
CC1CCN(c2ccc(-c3cccc(NS(=O)(=O)c4ccc(Cl)s4)c3)nn2)CC1 | . | . | . | . | 0.85µM* | .
Cc1ccc(OCc2cc(C(=O)N(CCO)Cc3cccs3)no2)cc1C | . | ? | 3.5µM* | . | 27µM* | 4µM*
CCN(CC(=O)NCc1ccc(Cl)cc1)Cc1cc(=O)n2ccsc2n1 | 1% | 37% | -7% | -16% | -1% | -2%
CC(C)(C)c1ccc(OCc2ccc(C(=O)NCc3cccnc3)o2)cc1 | -1% | ? | 1.3µM* | ? | 17µM* | 2.8µM*
O=C(Cc1ccccc1)Nc1ccc(N2CCCCC2)cc1 | -6% | 3.3µM* | ? | 11µM* | 6µM* | 1.8µM*
Cc1ccc(/C=N/NC(=O)c2ccoc2C)o1 | ? | 16% | ? | ? | ? | 29%
Cc1ccc(OCCCC(=O)Nc2ccc(S(N)(=O)=O)cc2)cc1 | -2% | 0% | 1% | -8% | -8% | -4%
Cn1cc(C(=O)NC2CCCCC2)c(=O)c2cc(S(=O)(=O)N3CCCC3)ccc21 | 0% | 2% | -8% | 11µM* | 0% | 1%
Oc1ccccc1-c1nc(/C=C/c2ccccc2)nn1-c1ccccc1 | 0% | 2% | 9% | -24% | ? | 5%
CC(=O)c1ccc(NC(=O)c2ccc(CNc3c(N4CCCC4)c(=O)c3=O)cc2)cc1 | . | -1% | 2% | . | ? | -3%
O=C(N/N=C/c1cccc(F)c1)c1c(O)c2c([nH]c1=O)CCCC2 | -5% | ? | 2µM* | 13µM* | ? | 1.6µM*
N/C(=N\OC(=O)c1cccnc1)c1ccccc1Cl | -6% | 3% | 20% | -33% | 17µM* | 23%
CCOC(=O)c1ccc(Nc2ncccc2[N+](=O)[O-])cc1 | -14% | ? | 1µM* | . | 7.6µM* | 2.5µM*
CCC(=O)N1c2ccccc2C(N(C(=O)CC)c2ccccc2)CC1C (centres undefined) | . | 23µM* | -2% | . | -2% | -1%
SMILES | Luc counter | ELG1 genotox | Rab9 prom act | SMN2 splice enh | FLuc modulator | NPC1 prom act
O=c1c(-c2ccc3c(c2)OCCO3)coc2cc(O)cc(O)c12 | -17% | 2.5µM* | ? | 6.3µM* | 4.8µM* | 1.8µM*
O=C(COC(=O)c1ccccn1)c1cccc(Br)c1 | . | -1% | -5% | . | 19µM* | ?
COc1cc(SC)ccc1C(=O)NNC(=O)c1cc(C)oc1C | . | ? | 1.3µM* | . | 1.9µM* | 3.2µM*
COc1ccc(/C=N/NC(=O)c2ccc(COc3ccccc3Cl)o2)cc1 | -7% | 13% | 17% | 14% | 2.7µM* | 18%
CC1CCCc2sc3nc(NCc4ccco4)n4ncnc4c3c21 (centres undefined) | 4% | 1% | 0% | 7% | -19% | 9%
COc1ccc(-c2csc(NC(=O)C3=NN(c4ccccc4)C(=O)CC3)n2)cc1 | -5% | -11% | -3% | -95% | 7.6µM* | -1%
COc1ccc(-c2cc(CNS(=O)(=O)c3ccc(NC(C)=O)cc3)on2)cc1 | . | -4% | 1% | . | -1% | 0%
O=C(COC(=O)c1cc(=O)[nH]c2ccccc12)c1ccccc1 | -4% | -8% | 0% | 5% | 2.7µM* | 0%
CCn1cc(Br)c(C(=O)NN)n1 | 6% | 1% | 2% | 8% | 3% | ?
O=C(CSc1ncc(S(=O)(=O)c2ccc(Cl)cc2)c(=O)[nH]1)Nc1ccc2c(c1)OCCO2 | . | . | . | -1% | 12µM* | .
CCOc1ccc2nc(NC(=O)c3cccnc3)sc2c1 | -13% | ? | 0.89µM* | 7.9µM* | 1.5µM* | 1.6µM*
Cc1ccc2c(=O)cc(C(=O)Nc3sc4c(c3C(=O)NCC3CCCO3)CCCC4)oc2c1 (centres undefined) | . | . | . | -7% | -7% | .
CCC(=O)Nc1sc2c(c1C(N)=O)CCN(C(C)=O)C2 | 0% | 12% | -1% | 23% | -3% | 3%
COC(=O)c1ccc(-c2nc(-c3cccs3)no2)cc1 | ? | 0.37µM* | ? | 10% | 0.15µM* | 0.32µM*
O=C(Cn1nnc2ccccc21)NCc1ccccc1 | -5% | 7.3µM* | 3.2µM* | 11µM* | 13µM* | 2.2µM*
CC(C)CCn1c(SCCc2ccccc2)nc2c1c(=O)[nH]c(=O)n2C | -5% | 10% | -1% | 26% | 2% | -1%
Cc1ccc(CSc2nc3ccncc3[nH]2)cc1 | 11µM* | ? | ? | 7.1µM* | 2.7µM* | ?
O=S(=O)(N1CCCCC1)N1CCN(CC(O)COc2ccc3cc(Br)ccc3c2)CC1 (centres undefined) | 0% | 1% | -12% | -53% | 0% | -6%
O=S(=O)(c1ccc(OCC(O)CN2CCC(Cc3ccccc3)CC2)cc1)N1CCOCC1 (centres undefined) | 4% | -5% | 0% | -24% | 0% | -5%
O=C(O)c1cccc(-c2ccc(/C=c3/sc4nc5ccccc5n4c3=O)o2)c1 | . | 6% | 28% | . | 9.5µM* | 25%
COc1ccccc1N1CCN(/N=C/c2cccc(O)c2)CC1 | 3% | ? | ? | 6% | 13µM* | 19%
CN(C)c1ccc(/C=N/NC(=O)CNC(=O)c2ccc3c(c2)OCCO3)cc1 | 6% | 17% | -7% | -10% | ? | -6%
O=C(Nc1ccc(F)cc1)N1CCN(C(=O)c2nsc3ccccc23)CC1 | . | . | . | . | -8% | .
Cc1ccccc1N=Nc1c(C)[nH]n(C(N)=S)c1=O | 3% | 0% | 1% | -3% | ? | 10%
